Our source for the activity, negative = inhibition and AC50 values is PubChem BioAssay AID1851 (National Center for Advancing Translational Sciences (NCATS), 2009).

Broadly, the AC50 is the midpoint of the concentration-response curve, whichever way the signal moves.

Out of some 16,000 compounds screened, about 4,000 (25%) were called active. About 26% were inconclusive and are not listed. Not all results are given here. Values without a mark were called inactive. Calls follow the shape of the dose curve; as a rule, active = well fitted curve in the direction sought with a large enough effect; inconclusive = small, poorly fitted or top-dose-only effect, or effect the other way; inactive = no such curve, though single readings can be large or run the other way.
% is scaled to controls: 0 for no effect and ±100 for the full control effect.

In this test the target is Cytochrome P450 2C9 (Homo sapiens) (UniProt P11712). The experiment in a line: Cytochrome panel assay with activity outcomes. As to conditions: recombinant CYP, pro-luciferin dealkylation, luminescence, p450-cyp2c9; series mostly up to 57.1 µM.
Chain of Cytochrome P450 2C9 (Homo sapiens) (P11712 whole entry, looked up): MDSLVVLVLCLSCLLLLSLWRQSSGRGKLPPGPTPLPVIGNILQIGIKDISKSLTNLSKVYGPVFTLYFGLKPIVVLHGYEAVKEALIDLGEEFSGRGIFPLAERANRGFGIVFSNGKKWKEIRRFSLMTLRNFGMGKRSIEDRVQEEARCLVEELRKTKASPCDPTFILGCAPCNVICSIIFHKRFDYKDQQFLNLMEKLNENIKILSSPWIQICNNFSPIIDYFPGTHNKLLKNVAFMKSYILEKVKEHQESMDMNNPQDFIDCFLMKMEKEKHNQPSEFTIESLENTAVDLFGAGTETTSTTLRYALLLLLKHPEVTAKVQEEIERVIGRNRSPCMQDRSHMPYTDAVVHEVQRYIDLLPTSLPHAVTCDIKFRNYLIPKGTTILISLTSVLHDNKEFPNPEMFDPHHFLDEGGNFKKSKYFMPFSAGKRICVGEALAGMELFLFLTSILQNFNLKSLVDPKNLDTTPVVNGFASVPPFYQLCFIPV
Take `N=C(N)[C@H](N=Nc1ccccc1)C(N)=O`: the activity, negative = inhibition was -7.82% [at 11.4 µM].

With `CC(C)(C)c1ccc(OCC(=O)O)c(Cl)c1`, the activity, negative = inhibition is -19.9% [at 11.4 µM].

Regarding `CC(N)=NCc1cccc(CN)c1`, the AC50 entry is “inactive”.

As to `CC(/C=N/NC(=O)Cc1cccs1)=C\c1ccco1`, the half-maximal activity concentration (AC50) was 7.94 µM (active).

`O=C1NCCN1Cc1ccccc1F`: the half-maximal activity concentration (AC50) is 12.6 µM (active).

Take `CCOC(=O)c1c(-c2cccc(C)c2)csc1NC(=O)c1c(-c2ccccc2)noc1C`: the AC50 result is “inactive”.

With `O=C(c1ccco1)N1CCC2(CCCN(c3ccccc3)C2)CC1`, the AC50 entry was “inactive”.

Consider `NS(=O)(=O)c1ccc(NCc2cnc3ccccc3n2)cc1`, for which the activity, negative = inhibition was 1.39% [at 11.4 µM].

Consider `COc1ccccc1-c1cc(NCc2cccc(C)c2)ncn1`, for which the activity, negative = inhibition was 0.571% [at 2.29 µM].

`Cc1ccc(S(=O)(=O)N[C@H](C(=O)N2CCC(C(=O)NCC(=O)O)CC2)C(C)C)cc1`: the AC50 entry was “inactive”.

Take `COC(=O)c1[nH]c2ccc(Br)cc2c1NC(=O)CN1CCCc2ccccc21`: the concentration at half-maximal activity (AC50) was 0.891 µM (active).

On to `FC(F)(F)c1ccccc1-c1cncnc1Nc1ccccc1`, for which the activity, negative = inhibition is -0.414% [at 2.29 µM].

As to `Cc1cc(Cc2cc(C)cc(C(C)(C)C)c2O)c(O)c(Cc2cc(C)cc(C(C)(C)C)c2O)c1`, the AC50 was 3.16 µM (active).

In the case of `COc1ccccc1NC(=O)C(C/C=C(\C)Cl)C(C)=O` (stereo not given), the AC50 result was “inactive”.

On to `O=C(c1ccc(Cl)cc1)N1CCN(C(=O)c2ccco2)CC1`, for which the AC50 entry was “inactive”.

With `O=C(c1csnn1)N1CCC[C@@]2(CCN(Cc3nccs3)C2)C1`, the AC50 entry was “inactive”.

Regarding `COC(=O)c1cc(-c2ccccc2)sc1NC(=O)CN1C(=O)c2ccccc2C1=O`, the AC50 was 2.82 µM (active).

As to `CC(=O)c1c(C(C)=O)c(C)n(NC(=O)c2ccncc2)c1C`, the AC50 was 1.58 µM (active).

With `OC[C@@H]1NC[C@@H](O)[C@@H](O)[C@H]1O`, the AC50 entry is “inactive”.

As for `CC(C)(C)NC[C@H](O)COc1cccc2[nH]c(=O)[nH]c12`, the AC50 result was “inactive”.

Consider `CCc1cc2c(=O)n(-c3ccccc3)c(=S)[nH]c2s1`, for which the AC50 was 14.1 µM (active).

`Cc1ccc(C)c(N/C(N)=N/c2nc(C)cc(C)n2)c1`: the AC50 result was “inactive”.

Take `COc1ccc(-c2cc(C3CCN(c4ccc(C(C)=O)cc4[N+](=O)[O-])CC3)[nH]n2)cc1`: the half-maximal activity concentration (AC50) was 7.94 µM (active).

Take `CN(C)c1ccc(-c2ccc3ncnc(N(C)C)c3c2)cc1`: the activity, negative = inhibition is -17.4% [at 2.29 µM].

On to `CC(/C=N/NC(=O)c1cccc([N+](=O)[O-])c1)=C\c1ccccc1`, for which the AC50 was 0.355 µM (active).

As for `Cn1c(=O)n(CCC(=O)O)c2ccccc21`, the AC50 entry is “inactive”.

`O=C(c1cnccn1)N1CCC2(CC1)CN(Cc1cc(C(F)(F)F)cc(C(F)(F)F)c1)C2`: the AC50 entry is “inactive”.

With `CCOc1[nH]n(-c2ccccc2)c(=O)c1C=Nc1ccc(Cl)cc1`, the AC50 entry was “inactive”.

`c1ccc(-c2nnn(CCN3CCCCC3)n2)cc1`: the activity, negative = inhibition was 3.45% [at 11.4 µM].

Turning to `c1cncc(-c2cncnc2NCc2cccs2)c1`, the activity, negative = inhibition was -1.39% [at 2.29 µM].

`O=C1C2C3C=CC(C3)C2C(=O)N1/N=C/c1cn(Cc2ccccc2)c2ccccc12` (stereo not given): the AC50 entry was “inactive”.

Turning to `COc1cccc([C@H]2Oc3ccc(OC)cc3/C(=N\O[C@@H]3O[C@H](COC(C)=O)[C@H](OC(C)=O)[C@H](OC(C)=O)[C@H]3OC(C)=O)[C@@H]2O)c1`, the activity, negative = inhibition is -12.6% [at 11.4 µM].

Regarding `CN1CCN(C2=Cc3ccccc3Oc3ccc(Cl)cc32)CC1`, the AC50 result was “inactive”.

Regarding `O=C(CC(NS(=O)(=O)c1ccc(Cl)cc1)c1ccco1)NCc1ccco1` (stereo not given), the AC50 was 10 µM (active).

Consider `CN(C)c1ccccc1CN1CCCN(Cc2ccccc2N(C)C)C1c1ccncc1`, for which the activity, negative = inhibition is -12% [at 11.4 µM].

Regarding `Cc1nc(SCC(=O)NCCc2ccc(Cl)cc2)nc(C)c1C`, the AC50 result is “inactive”.

For `C[N+]1(CC(=O)OCCCc2ccccc2)CCOCC1`, the AC50 result was “inactive”.

As to `CS(=O)(=O)N1CCC[C@@]2(CCN(c3ccccn3)C2)C1`, the AC50 result was “inactive”.

With `Cc1cnc(CNc2cc(-c3ccccc3Cl)ncn2)cn1`, the activity, negative = inhibition is 8.89% [at 2.29 µM].

Turning to `c1ccc2c(CC3=NCCN3)cccc2c1`, the AC50 entry is “inactive”.

In the case of `Cn1c(CC(=O)Nc2ccc(Cl)c(Cl)c2)nnc1SCC(=O)N1CCN(c2ccccc2)CC1`, the concentration at half-maximal activity (AC50) was 5.62 µM (active).

As for `COC(=O)[C@@]1(Cc2ccc(F)cc2)[C@H]2c3cc(C(=O)N4CCCC4)n(CCc4c[nH]c5ccc(OC)cc45)c3C[C@H]2CN1C(=O)c1ccccc1`, the half-maximal activity concentration (AC50) is 7.94 µM (active).

For `Cc1ccc(C(=O)c2ccc(CC(=O)O)n2C)cc1`, the activity, negative = inhibition was 16.9% [at 25.6 µM].

With `CN1CCc2cc3c(cc2[C@@H]1[C@@H]1C(=O)Oc2c1ccc1c2OCO1)OCO3`, the concentration at half-maximal activity (AC50) is 12.6 µM (active).

As for `O=S(=O)(c1ccc(F)cc1)n1ccc(-c2cnc(-c3ccccc3)s2)n1`, the AC50 is 7.94 µM (active).

For `CO[C@H]1[C@@H](OC(N)=O)[C@H](O)[C@@H](Oc2ccc3c(O)c(NC(=O)c4ccc(O)c(CC=C(C)C)c4)c(=O)oc3c2C)OC1(C)C`, the AC50 entry is “inactive”.

On to `COc1ccc(C(=O)CCN(C)C)c2ccccc12`, for which the half-maximal activity concentration (AC50) is 3.98 µM (active).

As to `CC1CCN(C(=O)CSc2nc3cccnc3n2C)CC1`, the AC50 result is “inactive”.

For the compound `O=C(Nc1cccc(NC(=O)c2ccccc2[N+](=O)[O-])n1)c1ccccc1[N+](=O)[O-]`, the half-maximal activity concentration (AC50) was 0.794 µM (active).

Consider `CC(=O)N1CCC2(CC1)CN(C(c1ccccc1)c1ccccc1)C2`, for which the AC50 entry is “inactive”.

On to `O=C1C=C(N2CCN(c3ccccn3)CC2)C(=O)c2c(O)ccc(O)c21`, for which the activity, negative = inhibition is -10.2% [at 11.4 µM].

Take `COc1cccc(C(CC(=O)Nc2cccc3ccccc23)NC(=O)c2ccccc2)c1` (stereo not given): the half-maximal activity concentration (AC50) is 0.251 µM (active).

`Cc1noc(NS(=O)(=O)c2cccc3c(N(C)C)cccc23)c1C`: the AC50 was 0.631 µM (active).

As for `CCCCOC(=O)NS(=O)(=O)c1sc(CC(C)C)cc1-c1ccc(Cn2c(CC)nc3c(C)cc(C)nc32)cc1`, the AC50 was 12.6 µM (active).

Turning to `Cc1ccc(S(=O)(=O)N[C@H](CO)C(=O)O)cc1`, the activity, negative = inhibition was -14.1% [at 11.4 µM].

Take `Cc1ccc(C(C(=O)NC2CCCCC2)N2CCN(C(=O)c3ccco3)CC2)cc1` (stereo not given): the AC50 result was “inactive”.

Regarding `COc1ccc(-n2c(=O)c(-c3cc(F)cc(F)c3)nc3cnc(N4CCNCC4)nc32)cc1`, the AC50 entry was “inactive”.

For `CN(C)C(=O)c1ccc(-c2cncnc2N2CCNCC2)cc1`, the activity, negative = inhibition is 7.11% [at 2.29 µM].

For `Cc1ccc(S(=O)(=O)Nc2nc3ccccc3nc2N2CCc3ccccc3C2)cc1`, the half-maximal activity concentration (AC50) was 0.251 µM (active).

For `N[C@H](CCC(=O)NCC(=O)O)C(=O)O`, the AC50 result was “inactive”.

On to `OC[C@@H]1O[C@@H](n2cnc3c(NC4CCCC4)ncnc32)[C@H](O)[C@H]1O`, for which the AC50 result is “inactive”.

`C[C@@H]1CN(CCCn2c3ccccc3c3ccccc32)C[C@H](C)N1`: the AC50 is 12.6 µM (active).

As to `CCCCN(C)CCCNC(=O)CCn1nc(-c2ccccc2)ccc1=O`, the AC50 result was “inactive”.

As to `C/C(=N\NC(=O)CC1N=C(Cc2ccccc2)NNC1=O)c1ccc(Cl)cc1Cl` (stereo not given), the AC50 entry is “inactive”.

`COC(=O)c1ccc(NC(=O)C2CCCCC2C(=O)O)cc1` (stereo not given): the AC50 entry was “inactive”.

For `CS(=O)(=O)N1CCC2(CC1)CN(C(c1ccccc1)c1ccccc1)C2`, the AC50 result was “inactive”.

Turning to `COc1ccc(C(=O)Nc2nc3c(s2)Cc2cc(OC)ccc2-3)cc1`, the concentration at half-maximal activity (AC50) is 5.62 µM (active).

On to `COc1ccc(C(OCCN2CCC[C@@H](C(=O)O)C2)(c2ccc(OC)cc2)c2ccc(OC)cc2)cc1`, for which the AC50 result is “inactive”.

In the case of `CO[C@@H]1COC(=O)C/C=C\[C@@H](C)COC(=O)[C@H](COCc2ccccc2)NC(=O)C/C=C\[C@H]1C`, the activity, negative = inhibition is -9.13% [at 11.4 µM].

In the case of `COC(Cc1nnc(SC)n1-c1ccc(Cl)cc1)OC`, the AC50 entry was “inactive”.

As to `O=c1cc(CO)oc(CN2CCCC2)c1O`, the AC50 entry is “inactive”.

In the case of `Clc1ccc(Cn2c(CN3CCCC3)nc3ccccc32)cc1`, the AC50 result is “inactive”.

On to `CS(=O)(=O)N1CCC2(CCCN(c3ccccn3)C2)CC1`, for which the AC50 entry was “inactive”.

Turning to `Cc1noc(C)c1-c1ccc2ncnc(N(C)Cc3ccco3)c2c1`, the activity, negative = inhibition was -29% [at 2.29 µM].

On to `Cc1nc2cnc(Oc3cccc(Cl)c3)nc2n(C[C@H]2CCCO2)c1=O`, for which the AC50 entry was “inactive”.

`CCOC(=O)N/N=C1/C[C@@H](O)[C@@H](O)[C@@H]2[C@@H]3C(=O)N([C@@H](C)c4ccccc4)C(=O)[C@H]3CC[C@@H]12`: the activity, negative = inhibition was 20.5% [at 11.4 µM].

Consider `Cc1occc1C(=O)NNC(=O)Cc1ccccc1`, for which the AC50 result is “inactive”.

With `COc1ccc(-c2nc3cnc(Nc4cccc(OC)c4)nc3n(Cc3cccs3)c2=O)cc1`, the AC50 entry is “inactive”.

Take `Cc1cnc(CNc2ncnc3ccc(-c4ccoc4)cc23)cn1`: the activity, negative = inhibition was 11.8% [at 2.29 µM].

Turning to `CCCCCn1c(CN2CCCCC2C)nc2c1c(=O)n(C)c(=O)n2C` (stereo not given), the AC50 was 15.8 µM (active).

Take `Cc1ccc(C2CC2C(=O)NN)cc1` (stereo not given): the AC50 was 14.1 µM (active).

Consider `CN(C)c1ncc2nc(CCc3ccccc3)c(=O)n(CCC#N)c2n1`, for which the concentration at half-maximal activity (AC50) was 15.8 µM (active).

For `Cc1cccc(NC(=O)CSc2nnc(-c3ccco3)c(-c3ccco3)n2)c1C`, the AC50 was 1.78 µM (active).

Turning to `CC[N+](CC)(CC)CC(=O)Nc1c(C)cccc1C`, the AC50 entry was “inactive”.

`CCCCn1nnnc1SCC(=O)N1CCCC1`: the AC50 result was “inactive”.

In the case of `CCS(=O)(=O)N1CCC(C(=O)NCCCN2CCCC2)CC1`, the AC50 result is “inactive”.

In the case of `COc1ccc(/C=N/NC(=O)c2ccn[nH]2)cc1COc1ccc(F)cc1`, the AC50 is 25.1 µM (active).

For `O=C(O)[C@H](Cc1ccc(O)c([N+](=O)[O-])c1)N1C(=O)c2ccccc2C1=O`, the activity, negative = inhibition is 0.788% [at 11.4 µM].

Take `CC[n+]1c(P(=O)([O-])c2ccccc2)[nH]c2ccccc21`: the AC50 entry was “inactive”.

`O=C(O)CCCc1ccc2ccccc2c1`: the activity, negative = inhibition was -4.57% [at 11.4 µM].

Take `COc1ccccc1CN1CCCC2(CCNCC2)C1`: the AC50 entry was “inactive”.

Turning to `Cc1cccc(Sc2c([N+](=O)[O-])ncn2C)n1`, the AC50 entry was “inactive”.

For the compound `O=S(=O)(c1ccccc1)N1CCC2(CCCN(c3ncccn3)C2)CC1`, the AC50 is 1 µM (active).

As to `Nc1ncnc2c1c(-c1ccc(Oc3ccccc3)cc1)cn2C1CCCC1`, the AC50 is 31.6 µM (active).

Consider `COc1cc2nncc(SCc3ccc(Cl)c(Cl)c3)c2cc1OC`, for which the activity, negative = inhibition was -3.4% [at 11.4 µM].
